Measurements taken from PubChem BioAssay AID1159580 (chemical genetic matrix, 2015).
Screen size: about 5,500 compounds; about 2,000 (36%) were called active. Not shown: some 18% with an inconclusive outcome. Rule as the data show it: active = normalized growth mostly below about 0.91 (no sharp cut-off); inconclusive = no clear call, values can overlap the other calls; inactive = mostly above about 0.92. This is one part of the list.

Assay: chemical genetic growth profiling, strain panel (AID 1159580);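 also: tested at 20 µM; growth read once vehicle control cultures reached saturation at 30 °C; 1 = growth at the plate median or of vehicle wells; lower values mean less growth of the strain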
Conditions: growth OD

Measured: normalized growth

O=C(O)COc1cc(Cl)c(Cl)cc1Cl
inactive: S. cerevisiae deletion strains, locus YJR075W, strain HOC1, stronger effect = lower value 1.01 | S. cerevisiae deletion strains, locus YKL009W, strain mrt4, stronger effect = lower value 1.05 | S. cerevisiae deletion strains, locus YKL068W, stronger effect = lower value 1.01 | S. cerevisiae deletion strains, locus YKL085W, strain MDH1 (second series), stronger effect = lower value 1.01 | S. cerevisiae deletion strains, locus YKL085W, strain MDH1, stronger effect = lower value 1.01 | S. cerevisiae deletion strains, locus YKL160W, strain elf1, stronger effect = lower value 1 | S. cerevisiae deletion strains, locus YKL190W, strain CNB1, stronger effect = lower value 0.995 | S. cerevisiae deletion strains, locus YKR001C, strain vps1, stronger effect = lower value 1.04 | S. cerevisiae deletion strains, locus YKR026C, strain gcn3, stronger effect = lower value 1 | S. cerevisiae deletion strains, locus YKR091W, strain srl3, stronger effect = lower value 1 | S. cerevisiae deletion strains, locus YLL001W, strain dnm1, stronger effect = lower value 1.01 | S. cerevisiae deletion strains, locus YLL026W, stronger effect = lower value 0.998 | S. cerevisiae deletion strains, locus YLL041C, strain sdh2, stronger effect = lower value 1 | S. cerevisiae deletion strains, locus YLR027C, strain aat2, stronger effect = lower value 1 | S. cerevisiae deletion strains, locus YLR039C, strain RIC1, stronger effect = lower value 1.06 | S. cerevisiae deletion strains, locus YLR058C, strain SHM2, stronger effect = lower value 1.01 | S. cerevisiae deletion strains, locus YLR102C, strain apc9, stronger effect = lower value 1.02 | S. cerevisiae deletion strains, locus YLR113W, strain HOG1, stronger effect = lower value 0.963 | S. cerevisiae deletion strains, locus YLR221C, strain rsa3, stronger effect = lower value 1 | S. cerevisiae deletion strains, locus YLR258W, strain gsy2, stronger effect = lower value 1.01 | S. cerevisiae deletion strains, locus YLR262C, strain YPT6 (second series), stronger effect = lower value 1.01 | S. cerevisiae deletion strains, locus YLR262C, strain YPT6, stronger effect = lower value 1.07 | S. cerevisiae deletion strains, locus YLR268W, strain sec22, stronger effect = lower value 1.02 | S. cerevisiae deletion strains, locus YLR320W, strain mms22, stronger effect = lower value 0.994 | S. cerevisiae deletion strains, locus YLR330W, strain CHS5, stronger effect = lower value 1.01 | S. cerevisiae deletion strains, locus YLR342W, strain FKS1 (second series), stronger effect = lower value 1.02 | S. cerevisiae deletion strains, locus YLR342W, strain FKS1, stronger effect = lower value 0.999 | S. cerevisiae deletion strains, locus YLR357W, strain rsc2, stronger effect = lower value 0.964 | S. cerevisiae deletion strains, locus YLR370C, strain arc18, stronger effect = lower value 1 | S. cerevisiae deletion strains, locus YLR371W, strain rom2, stronger effect = lower value 1.02 | S. cerevisiae deletion strains, locus YLR384C, strain iki3, stronger effect = lower value 1 | S. cerevisiae deletion strains, locus YLR418C, strain cdc73, stronger effect = lower value 1.04 | S. cerevisiae deletion strains, locus YML016C, strain PPZ1, stronger effect = lower value 1.01 | S. cerevisiae deletion strains, locus YML032C, strain rad52, stronger effect = lower value 1.02 | S. cerevisiae deletion strains, locus YML120C, strain ndi1, stronger effect = lower value 0.999 | S. cerevisiae deletion strains, locus YML124C, strain tub3, stronger effect = lower value 1.02 | S. cerevisiae deletion strains, locus YMR058W, strain fet3, stronger effect = lower value 1 | S. cerevisiae deletion strains, locus YMR078C, strain ctf18, stronger effect = lower value 1.03 | S. cerevisiae deletion strains, locus YMR125W, strain sto1, stronger effect = lower value 0.994 | S. cerevisiae deletion strains, locus YMR129W, stronger effect = lower value 1.01 | S. cerevisiae deletion strains, locus YMR205C, strain PFK2, stronger effect = lower value 0.992 | S. cerevisiae deletion strains, locus YMR223W, strain ubp8, stronger effect = lower value 1.02 | S. cerevisiae deletion strains, locus YMR231W, strain pep5, stronger effect = lower value 1.01 | S. cerevisiae deletion strains, locus YMR263W, strain SAP30, stronger effect = lower value 1.01 | S. cerevisiae deletion strains, locus YMR307W, strain GAS1, stronger effect = lower value 1.02 | S. cerevisiae deletion strains, locus YNL067W, strain RPL9B, stronger effect = lower value 1.01 | S. cerevisiae deletion strains, locus YNL071W, strain lat1, stronger effect = lower value 0.994 | S. cerevisiae deletion strains, locus YNL128W, strain TEP1, stronger effect = lower value 1.02 | S. cerevisiae deletion strains, locus YNL153C, strain GIM3, stronger effect = lower value 1 | S. cerevisiae deletion strains, locus YNL183C, strain NPR1, stronger effect = lower value 0.953 | S. cerevisiae deletion strains, locus YNL209W, strain ssb2, stronger effect = lower value 1 | S. cerevisiae deletion strains, locus YNL233W, strain BNI4, stronger effect = lower value 1.01 | S. cerevisiae deletion strains, locus YNL248C, strain rpa49, stronger effect = lower value 0.992 | S. cerevisiae deletion strains, locus YNL250W, strain rad50, stronger effect = lower value 1.03 | S. cerevisiae deletion strains, locus YNL271C, strain bni1, stronger effect = lower value 1.02 | S. cerevisiae deletion strains, locus YNL298W, strain CLA4, stronger effect = lower value 1.03 | S. cerevisiae deletion strains, locus YNL307C, strain MCK1, stronger effect = lower value 1.03 | S. cerevisiae deletion strains, locus YNL322C, strain KRE1 (second series), stronger effect = lower value 0.992 | S. cerevisiae deletion strains, locus YNL322C, strain KRE1, stronger effect = lower value 1.01 | S. cerevisiae deletion strains, locus YNR049C, strain mso1, stronger effect = lower value 0.988 | S. cerevisiae deletion strains, locus YNR052C, strain pop2, stronger effect = lower value 1.01 | S. cerevisiae deletion strains, locus YOL006C, strain TOP1, stronger effect = lower value 1.06 | S. cerevisiae deletion strains, locus YOL012C, strain htz1 1.75 | S. cerevisiae deletion strains, locus YOL147C, strain pex11, stronger effect = lower value 1.02 | S. cerevisiae deletion strains, locus YOR001W, strain rrp6, stronger effect = lower value 1 | S. cerevisiae deletion strains, locus YOR061W, strain CKA2, stronger effect = lower value 1.01 | S. cerevisiae deletion strains, locus YOR069W, strain VPS5, stronger effect = lower value 1.01 | S. cerevisiae deletion strains, locus YOR070C, strain gyp1, stronger effect = lower value 0.991 | S. cerevisiae deletion strains, locus YOR080W, strain dia2, stronger effect = lower value 0.988 | S. cerevisiae deletion strains, locus YOR083W, strain WHI5, stronger effect = lower value 1.01 | S. cerevisiae deletion strains, locus YOR106W, strain vam3, stronger effect = lower value 1.02 | S. cerevisiae deletion strains, locus YOR136W, strain idh2, stronger effect = lower value 1.02 | S. cerevisiae deletion strains, locus YOR144C, strain elg1, stronger effect = lower value 1.03 | S. cerevisiae deletion strains, locus YOR184W, strain ser1, stronger effect = lower value 1.03 | S. cerevisiae deletion strains, locus YOR231W, strain MKK1, stronger effect = lower value 1.01 | S. cerevisiae deletion strains, locus YOR265W, strain rbl2, stronger effect = lower value 0.998 | S. cerevisiae deletion strains, locus YOR270C, strain vph1, stronger effect = lower value 1.02 | S. cerevisiae deletion strains, locus YOR290C, strain snf2, stronger effect = lower value 1.02 | S. cerevisiae deletion strains, locus YOR316C, strain cot1, stronger effect = lower value 1.01 | S. cerevisiae deletion strains, locus YPL051W, strain arl3, stronger effect = lower value 0.999 | S. cerevisiae deletion strains, locus YPL055C, strain LGE1, stronger effect = lower value 1.03 | S. cerevisiae deletion strains, locus YPL078C, strain atp4, stronger effect = lower value 1 | S. cerevisiae deletion strains, locus YPL106C, strain sse1, stronger effect = lower value 0.973 | S. cerevisiae deletion strains, locus YPL240C, strain hsp82, stronger effect = lower value 1 | S. cerevisiae deletion strains, locus YPL241C, strain CIN2, stronger effect = lower value 1.01 | S. cerevisiae deletion strains, locus YPL256C, strain CLN2, stronger effect = lower value 1.04 | S. cerevisiae deletion strains, locus YPR119W, strain clb2, stronger effect = lower value 1.02 | S. cerevisiae deletion strains, locus YPR141C, strain kar3, stronger effect = lower value 1.03 | S. cerevisiae deletion strains, locus YPR163C, strain tif3, stronger effect = lower value 1.02 | S. cerevisiae deletion strains, locus YPR167C, strain met16, stronger effect = lower value 1.02 | S. cerevisiae deletion strains, strain wtn01, stronger effect = lower value 1.02 | S. cerevisiae strains, strain wild type, stronger effect = lower value 1.01
